Here are results for 14 molecules from PubChem BioAssay (NCI).

SMILES strings stand for the structures. This is part of a sample that, as a whole, favours compounds with a hit. Of some 79,000 tested, about 15% had one in any assay. Values without a mark were called inactive. The source made the active and inactive calls. Cut-off read from the data, not from the text of the source: active = growth inhibition above about 70%; inactive = the rest.

A short description of the assay: NCI Yeast Anticancer Drug Screen. Data for the mec2-1 strain (AID 157). The following applies: S. cerevisiae mec2-1 strain, active compounds read high. On the procedure:
Growth inhibition of yeast strains with defined genetic alterations is measured as a screen for potential anti-cancer activity. Selected strains with alterations in DNA damage repair or cell cycle control were exposed to compounds and growth inhibition was measured relative to vehicle treated controls. The strain used in this assay is mec2-1

The mark [1] stands for this setting: at 5.0 µM (retest, dose inferred, filed as 0.5).
[2] abbreviates: at 50.0 µM (retest, dose inferred, filed as 5.0).

In the case of `CC(COC(=O)C(c1ccccc1)C1C=CCCC1)CN1CCCC1` (configuration not stated), the growth inhibition reads like this: under setting [1], 18%; under setting [2], 51%; (at 50.0 µM) 46.8%.

As for `CC1=C(C(=O)Nc2ccccc2C)C(c2ccccc2F)C(C(=O)Nc2ccccc2C)=C(C)N1`, the growth inhibition runs as follows: under setting [1], 3%; under setting [2], 8%; (at 50.0 µM) 41.9%.

`CC(C)OP(=O)(CCCCCCCCC/C=C/c1ccc2c(c1)OCCOCCOCCOCCO2)OC(C)C`: the growth inhibition was 4% under setting [1], 99% (active) under setting [2] and 92.3% (active) (at 50.0 µM).

On to `CCCCCCCCCCCCCCCCNC(C)c1ccccc1` (configuration not stated), for which the growth inhibition is, setting by setting: under setting [1], -1%; under setting [2], 9%; (at 50.0 µM) 98.7% (active).

For the molecule `CCCC1(C)C(C#N)(C#N)C1(C#N)C#N`, the growth inhibition was 96% (active) under setting [1], 99% (active) under setting [2] and 99.3% (active) (at 50.0 µM).

For the molecule `C/C(=C/C(=O)N1c2ccccc2CC1c1c[nH]c2ccccc12)C(=O)O` (configuration not stated), the growth inhibition is -8% under setting [1], 5% under setting [2] and -2.65% (at 50.0 µM).

For the molecule `O=C(NC1(OC(=O)c2ccc(Cl)cc2)CC1)c1ccc(Cl)cc1`, the growth inhibition by setting is: under setting [1], 14%; under setting [2], 98% (active); (at 50.0 µM) 97.9% (active).

On to `c1ccc([P+](CCCCCC[P+](c2ccccc2)(c2ccccc2)c2ccccc2)(c2ccccc2)c2ccccc2)cc1`, for which the growth inhibition runs as follows: under setting [1], 46%; under setting [2], 94% (active); (at 50.0 µM) 84.8% (active).

Consider `C=CCSc1nc2ccc(N3C(=O)C=CC3=O)cc2s1`, for which the growth inhibition by setting is: under setting [1], 50%; under setting [2], 99% (active); (at 50.0 µM) 98% (active).

For the molecule `[O-][n+]1ccc(Br)c(/C=C/c2ccccc2)c1`, the growth inhibition was -5% under setting [1], 32% under setting [2] and 18.1% (at 50.0 µM).

With `O=C(CN(Cc1ccccc1)Cc1ccccc1)N1CCc2c([nH]c3ccccc23)C1c1cccnc1` (configuration not stated), the growth inhibition is, setting by setting: under setting [1], 27%; under setting [2], 27%; (at 50.0 µM) 86.5% (active).

With `BrCc1ccc2ccc3ccc(CBr)nc3c2n1`, the growth inhibition by setting is: under setting [1], 11%; under setting [2], 91% (active); (at 50.0 µM) 43.5%.

In the case of `CCOC(=O)c1ccc(NC(=O)CCl)cc1`, the growth inhibition was 8% under setting [1], 98% (active) under setting [2] and 38.7% (at 50.0 µM).

In the case of `Cc1cccc(NC(=O)CCc2ccc(Cl)cc2)n1`, the growth inhibition is -17% under setting [1], -6% under setting [2] and 2.55% (at 50.0 µM).
